Experiment [1] can be described thus: Human pregnane X receptor (PXR) small molecule agonists, qHTS cell viability counter screen (AID 1346977). Note: nearly all actives have a fitted effect of over 50% in size. Note: potency is the fitted concentration of half-maximal effect. The procedure, abridged: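 PXR-Luc HepG2 cells in medium with 5% charcoal-stripped FBS were pre-incubated 5hr, then exposed to compounds for 24hr at 37C. Viability was read in the same wells by CellTiter-Fluor fluorescence, reagent added after 23hr with a 1hr incubation.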

Experiment [2] is described as follows: Caspase-3/7 induction in HepG2 cells by small molecules, qHTS assay (AID 1346978). Note: nearly all actives have a fitted effect of over 15% in size. Note: potency is the fitted concentration of half-maximal effect. The procedure, abridged:
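Wild-type HepG2 cells, 2,000/well, settled 5 hr at 37 C and 5% CO2, then compound-treated for 17 hr; caspase-3/7 activity read by luminescent Caspase-Glo 3/7 after 30 min at room temperature.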

A short description of experiment [3]: Caspase-3/7 induction in CHO-K1 cells by small molecules, qHTS cell viability counter screen (AID 1346979). Note: nearly all actives have a fitted effect of over 35% in size. Note: potency is the fitted concentration of half-maximal effect. The method in brief: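 Wild-type CHO-K1 cells were seeded at 1,500 per well, rested 5hr at 37 C, then exposed to compounds in DMSO. After 16hr, CellTiter-Fluor reagent was added and fluorescence read 1hr later as the viability measure.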
Background: qHTS replaces the single test concentration by a dilution series.

The nature of experiment [4]: Caspase-3/7 induction in CHO-K1 cells by small molecules, qHTS assay (AID 1346980). Note: % is set by controls: 0 for no effect and ±100 for the full control effect; nearly all actives have a fitted effect of over 15% in size. The method in brief: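 Wild-type CHO-K1 cells exposed to compounds for 17hr at 37 C, 5% CO2. Caspase-3/7 activity then measured by Caspase-Glo 3/7 luminescence after 30min at room temperature.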
The nature of experiment [5]: Caspase-3/7 induction in HepG2 cells by small molecules, qHTS cell viability counter screen (AID 1346981). Note: nearly all actives have a fitted effect of over 30% in size. Note: potency is the fitted concentration of half-maximal effect. The procedure, abridged: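 Treatment of HepG2 cells with DMSO-delivered compounds ran 16 hr at 37 C following a 5-hr pre-incubation of 2,000 cells/well. CellTiter-Fluor fluorescence, read after 1 hr, served as the viability measure in a qHTS format.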
The target in experiment [6] is Nuclear receptor subfamily 1 group I member 2 (Homo sapiens) (UniProt O75469). As to the kind of experiment: Human pregnane X receptor (PXR) small molecule agonists, qHTS assay (AID 1346982). For activation: % is set by controls: 0 for no effect and ±100 for the full control effect. Note: nearly all actives have a fitted effect of over 35% in size. Note: potency is the fitted concentration of half-maximal effect. The procedure, abridged: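 Stable HepG2 line reporting PXR-mediated CYP3A4 expression via luciferase. Treatment: 24 hr with compounds in DMSO at 37 C. Detection: ONE-Glo luminescence.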

The target of experiment [7] is Nuclear receptor subfamily 1 group I member 2 (Rattus norvegicus) (UniProt Q9R1A7). In words: Rat pregnane X receptor (rPXR) activation by small molecules, qHTS assay (AID 1346983). Note: % is set by controls: 0 for no effect and ±100 for the full control effect; nearly all actives have a fitted effect of over 20% in size. The settings on record: rPXR luciferase reporter cells, One-Glo luminescence, 24 h; stronger effect = higher value. The procedure, abridged:
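Cell-based rPXR activation assay: rPXR cells, 2,000 per well, rested 5hr at 37 C, then exposed to compounds in DMSO for 24 hr at 37 C. Luciferase activity read by One-Glo luminescence after 30 min at room temperature.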

Experiment [8] addresses Nuclear receptor subfamily 1 group I member 2 (Homo sapiens) (UniProt O75469). As to the kind of experiment: CYP3A4 induction through human pregnane X receptor (PXR) by small molecules, qHTS assay (AID 1346984). For activation: % is set by controls: 0 for no effect and ±100 for the full control effect. Note: nearly all actives have a fitted effect of over 40% in size. Note: potency is the fitted concentration of half-maximal effect. The procedure, abridged: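 After 24 h at 37C with compound, DPX-2 cells (HepG2, co-transfected PXR response element and CYP3A4 promoter-luciferase) got 3uM final P450-Glo Luciferin-IPA for 3 h; One-Glo luminescence followed.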

Experiment [9] concerns the target Acetylcholinesterase (Homo sapiens) (UniProt P22303). As to the kind of experiment: Acetylcholinesterase (AChE) small molecule antagonists: colormetric cell-based qHTS assay (AID 1347395; calls by dose curve; note: % is set by controls: 0 for no effect and ±100 for the full control effect; nearly all actives have a fitted effect of over 30% in size). The procedure, abridged: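 SH-SY5Y cells, plated overnight at 37 C, were exposed to compounds for 30 min at 37 C and 5% CO2. Acetylthiocholine plus DTNB was then added, and thiocholine from endogenous AChE was quantified colorimetrically after 90 min at 37 C.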

Experiment [10] shares this target. In words: Acetylcholinesterase (AChE) small molecule antagonists: enzyme-based qHTS assay (AID 1347397; calls by dose curve; note: % is set by controls: 0 for no effect and ±100 for the full control effect; nearly all actives have a fitted effect of over 55% in size). The settings on record: Potency: AChE enzyme activity inhibition. The method in brief: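 Colorimetric DTNB read-out of thiocholine released from acetylthiocholine by recombinant human AChE (50 mU/mL as dispensed). Compounds were preincubated 30 min at RT before substrate/DTNB addition, with a 10 min RT reaction.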

For experiment [11] the target is unchanged. In words: Acetylcholinesterase (AChE) small molecule antagonists: fluorescence cell-based qHTS assay (AID 1347398; calls by dose curve; note: % is set by controls: 0 for no effect and ±100 for the full control effect; nearly all actives have a fitted effect of over 50% in size). The settings on record: Potency: AChE activity. The method in brief: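 SH-SY5Y, 2,000 cells/well, attached overnight; cmpd 30 min 37 C; acetylthiocholine/Thiolite Green cocktail 40 min RT; fluorescence Ex/Em 490/520 nm.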
The target is the same in experiment [12]. In words: Acetylcholinesterase (AChE) small molecule antagonists: enzyme-based qHTS assay with human liver microsomes (AID 1347399; calls by dose curve; note: % is set by controls: 0 for no effect and ±100 for the full control effect; nearly all actives have a fitted effect of over 60% in size). The settings on record: Potency: qHTS inhibition. The method in brief:
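Recombinant human AChE (50 mU/mL in the enzyme mix) and human liver microsomes (0.25 mg/mL final) were preincubated with compound and NADPH (0.25 mg/mL final) for 30 min at 37 C. Acetylthiocholine/DTNB was then added; thiocholine was read colorimetrically after 10 min at room temperature.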

Experiment [13] concerns the target Cytochrome P450 2D6 (Homo sapiens) (UniProt P10635). In words: Cytochrome P450 Family 2 Subfamily D Member 6 (CYP2D6) small molecule antagonists: luciferase reporter qHTS assay (AID 1671196). Note: nearly all actives have a fitted effect of over 50% in size. Note: potency is the fitted concentration of half-maximal effect. The method in brief: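 Chemicals tested for interference with CYP2D6 activity; proluciferin substrate, NADPH regeneration, 1 h at room temperature, luminescent detection.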

For experiment [14], the target named is Cytochrome P450 2C19 (Homo sapiens) (UniProt P33261). As to the kind of experiment: Cytochrome P450 Family 2 Subfamily C Member 19 (CYP2C19) small molecule antagonists: luciferase reporter qHTS assay (AID 1671197). Note: potency is the fitted concentration of half-maximal effect; nearly all actives have a fitted effect of over 65% in size. The procedure, abridged:
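Relative luminescence units recorded 20 min after the detection reagent stopped a 1 h, 37C CYP2C19 reaction on proluciferin substrate, which was started by NADPH regeneration following 10 min room-temperature compound preincubation; ketoconazole positive control.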

Experiment [15] has as its target Cytochrome P450 2C9 (Homo sapiens) (UniProt P11712). As to the kind of experiment: Cytochrome P450 Family 2 Subfamily C Member 9 (CYP2C9) small molecule antagonists: luciferase reporter qHTS assay (AID 1671198). Note: nearly all actives have a fitted effect of over 50% in size. Note: potency is the fitted concentration of half-maximal effect. The procedure, abridged: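 P450-Glo proluciferin substrate with CYP2C9 enzyme; 10 min RT preincubation, then NADPH regeneration 1 h at 37C; luciferin detection reagent 20 min RT, luminescence in relative luminescence units.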

The target in experiment [16] is Voltage-gated inwardly rectifying potassium channel KCNH2 (Homo sapiens) (UniProt Q12809). In words: Human Ether-a-go-go-Related Gene (hERG) channel small molecule antagonists: fluorescence cell-based qHTS assay (AID 1671200). Note: nearly all actives have a fitted effect of over 50% in size. Note: potency is the fitted concentration of half-maximal effect. The method in brief:
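U2OS cells expressing the channel were plated at 1000 cells/well, incubated overnight at 37 C, then loaded with FluxOR II thallium-sensitive dye for 1 h at room temperature in the dark, with a further 10 min at room temperature before stimulation.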

Experiment [17] has as its target Cytochrome P450 1A2 (Homo sapiens) (UniProt P05177). As to the kind of experiment: Cytochrome P450 Family 1 Subfamily A Member 2 (CYP1A2) small molecule antagonists: luciferase reporter qHTS assay (AID 1671199). Note: nearly all actives have a fitted effect of over 50% in size. Note: potency is the fitted concentration of half-maximal effect. The method in brief:
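Read-out is luminescence from luciferin detection reagent (20 min) proportional to CYP1A2 activity; compounds in DMSO preincubated 10 min with enzyme and proluciferin substrate, then NADPH regeneration solution, 1 h, room temperature.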
On the technique in general: In a reporter assay the amount or activity of a reporter protein is the signal.

Experiment [18] addresses Nuclear receptor subfamily 1 group I member 2 (Homo sapiens) (UniProt O75469). In words: Human pregnane X receptor (PXR) activation by small molecules, qHTS assay (AID 1346985). Note: % is set by controls: 0 for no effect and ±100 for the full control effect; nearly all actives have a fitted effect of over 40% in size. The procedure, abridged: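 DPX-2 cells (HepG2 co-transfected with a PXR response element and a CYP3A4-promoter luciferase construct) were seeded at 2,000 per well, rested 5 hr at 37C, then exposed to DMSO-dissolved compounds for 24 hr. Activation was read as luciferase luminescence.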

The target in experiment [19] is Cytochrome P450 3A4 (Homo sapiens) (UniProt P08684). In words: Cytochrome P450 Family 3 Subfamily A Member 4 (CYP3A4) small molecule antagonists: luciferase reporter qHTS assay (AID 1671201). The procedure, abridged:
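P450-Glo CYP3A4 system with proluciferin substrate; compounds preincubated 10 min RT with enzyme-substrate mix, then NADPH regeneration added for 1 h RT. Detection reagent 20 min, luminescence read as relative luminescence units.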

Values joined by “and” are separate entries in the source; they are usually repeats but may differ in a detail not shown here. Equal entries are not always repeated. Records with an inconclusive call do not appear. Some compounds were tested as several samples or in several runs, with calls that do not always agree. Active and inactive are the calls of the source. Unless noted, calls come from the whole dose curve; as a rule, active = well fitted curve in the direction sought with a large enough effect in the repeat runs; inconclusive = weak or mixed curves; inactive = no such curve, though single readings can be large; an effect the other way counts as inactive or inconclusive.

Sequence of Cytochrome P450 2C19 (Homo sapiens) (P33261 whole entry, looked up): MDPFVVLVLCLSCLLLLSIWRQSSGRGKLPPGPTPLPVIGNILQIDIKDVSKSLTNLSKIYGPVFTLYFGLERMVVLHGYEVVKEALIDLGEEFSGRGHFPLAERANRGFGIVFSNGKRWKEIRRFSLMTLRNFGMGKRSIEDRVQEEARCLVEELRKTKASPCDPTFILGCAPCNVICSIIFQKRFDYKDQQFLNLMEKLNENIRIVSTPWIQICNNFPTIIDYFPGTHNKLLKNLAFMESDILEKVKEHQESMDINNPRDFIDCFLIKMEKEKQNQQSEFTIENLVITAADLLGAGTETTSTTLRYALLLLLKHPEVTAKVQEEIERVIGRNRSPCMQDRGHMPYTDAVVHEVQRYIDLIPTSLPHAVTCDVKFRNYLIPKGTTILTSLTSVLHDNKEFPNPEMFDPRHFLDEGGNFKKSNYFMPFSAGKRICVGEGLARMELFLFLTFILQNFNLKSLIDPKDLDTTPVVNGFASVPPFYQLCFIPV
Sequence of Cytochrome P450 1A2 (Homo sapiens) (P05177 whole entry, looked up): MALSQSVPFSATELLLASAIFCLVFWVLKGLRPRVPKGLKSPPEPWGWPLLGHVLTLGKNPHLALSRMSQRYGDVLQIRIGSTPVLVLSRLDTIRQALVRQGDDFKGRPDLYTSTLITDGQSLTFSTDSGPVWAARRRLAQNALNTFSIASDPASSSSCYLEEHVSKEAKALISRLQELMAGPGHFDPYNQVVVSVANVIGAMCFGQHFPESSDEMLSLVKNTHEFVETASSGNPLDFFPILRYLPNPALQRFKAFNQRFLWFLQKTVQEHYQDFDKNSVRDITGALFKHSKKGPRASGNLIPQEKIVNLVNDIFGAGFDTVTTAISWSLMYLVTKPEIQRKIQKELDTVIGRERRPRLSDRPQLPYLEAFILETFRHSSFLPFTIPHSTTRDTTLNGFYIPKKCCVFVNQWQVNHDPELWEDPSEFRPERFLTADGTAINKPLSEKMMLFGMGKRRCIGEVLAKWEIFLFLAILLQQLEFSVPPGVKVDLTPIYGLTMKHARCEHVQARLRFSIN
Sequence of Cytochrome P450 2D6 (Homo sapiens) (P10635 whole entry, looked up): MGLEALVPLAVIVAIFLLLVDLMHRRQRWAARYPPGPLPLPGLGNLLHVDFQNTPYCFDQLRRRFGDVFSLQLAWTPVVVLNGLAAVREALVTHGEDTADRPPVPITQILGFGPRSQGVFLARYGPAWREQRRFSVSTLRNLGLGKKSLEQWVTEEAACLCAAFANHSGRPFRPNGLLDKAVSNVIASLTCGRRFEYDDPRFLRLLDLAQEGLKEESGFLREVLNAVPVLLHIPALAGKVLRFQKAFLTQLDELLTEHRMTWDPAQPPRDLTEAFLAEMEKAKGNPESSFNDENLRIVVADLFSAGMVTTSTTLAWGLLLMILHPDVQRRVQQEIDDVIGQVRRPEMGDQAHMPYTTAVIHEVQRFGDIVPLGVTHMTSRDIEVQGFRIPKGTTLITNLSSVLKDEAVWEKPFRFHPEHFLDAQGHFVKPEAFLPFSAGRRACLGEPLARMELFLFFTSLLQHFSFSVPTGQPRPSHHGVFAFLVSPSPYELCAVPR
Sequence of Cytochrome P450 2C9 (Homo sapiens) (P11712 whole entry, looked up): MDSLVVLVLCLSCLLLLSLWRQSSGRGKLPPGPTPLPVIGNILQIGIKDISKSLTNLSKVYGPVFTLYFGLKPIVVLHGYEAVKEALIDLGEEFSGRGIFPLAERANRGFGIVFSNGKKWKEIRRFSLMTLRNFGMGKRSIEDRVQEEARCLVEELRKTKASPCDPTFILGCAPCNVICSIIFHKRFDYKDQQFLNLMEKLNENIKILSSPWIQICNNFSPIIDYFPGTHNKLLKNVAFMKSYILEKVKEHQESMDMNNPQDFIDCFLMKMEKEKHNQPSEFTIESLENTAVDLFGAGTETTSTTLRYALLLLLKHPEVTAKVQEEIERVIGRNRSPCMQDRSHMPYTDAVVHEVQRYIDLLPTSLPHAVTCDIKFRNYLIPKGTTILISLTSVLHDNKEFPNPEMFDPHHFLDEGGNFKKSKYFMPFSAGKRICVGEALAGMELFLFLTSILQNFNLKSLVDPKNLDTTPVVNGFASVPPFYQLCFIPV
Sequence of Acetylcholinesterase (Homo sapiens) (P22303 whole entry, looked up): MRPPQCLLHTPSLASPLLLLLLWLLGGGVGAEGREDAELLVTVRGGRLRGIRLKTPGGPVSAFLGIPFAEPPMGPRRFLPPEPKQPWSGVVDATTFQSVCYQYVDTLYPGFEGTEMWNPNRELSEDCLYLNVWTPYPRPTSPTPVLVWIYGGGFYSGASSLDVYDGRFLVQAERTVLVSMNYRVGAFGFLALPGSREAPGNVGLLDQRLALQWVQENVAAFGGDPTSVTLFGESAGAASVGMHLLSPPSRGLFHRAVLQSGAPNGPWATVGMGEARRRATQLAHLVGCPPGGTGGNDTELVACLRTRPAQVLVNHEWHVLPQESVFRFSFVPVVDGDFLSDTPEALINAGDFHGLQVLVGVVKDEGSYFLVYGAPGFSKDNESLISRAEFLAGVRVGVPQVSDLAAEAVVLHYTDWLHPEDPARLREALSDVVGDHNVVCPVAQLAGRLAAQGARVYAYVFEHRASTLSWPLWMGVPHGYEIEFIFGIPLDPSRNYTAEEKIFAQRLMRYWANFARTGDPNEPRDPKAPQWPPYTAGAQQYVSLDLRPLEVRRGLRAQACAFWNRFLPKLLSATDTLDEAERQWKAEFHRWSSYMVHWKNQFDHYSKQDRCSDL
Sequence of Nuclear receptor subfamily 1 group I member 2 (Rattus norvegicus) (Q9R1A7 whole entry, looked up): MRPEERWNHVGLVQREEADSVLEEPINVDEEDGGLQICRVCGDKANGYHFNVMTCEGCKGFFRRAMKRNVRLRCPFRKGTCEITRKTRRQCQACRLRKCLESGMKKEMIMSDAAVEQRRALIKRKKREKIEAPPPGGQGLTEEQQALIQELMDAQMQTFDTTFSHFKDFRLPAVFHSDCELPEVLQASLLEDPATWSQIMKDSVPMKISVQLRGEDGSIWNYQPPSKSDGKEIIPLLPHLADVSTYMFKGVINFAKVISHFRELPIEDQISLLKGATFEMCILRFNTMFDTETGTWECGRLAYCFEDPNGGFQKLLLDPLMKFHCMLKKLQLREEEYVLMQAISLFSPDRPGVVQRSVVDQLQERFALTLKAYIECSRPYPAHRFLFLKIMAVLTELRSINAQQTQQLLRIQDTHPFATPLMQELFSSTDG
Sequence of Voltage-gated inwardly rectifying potassium channel KCNH2 (Homo sapiens) (Q12809 whole entry, looked up): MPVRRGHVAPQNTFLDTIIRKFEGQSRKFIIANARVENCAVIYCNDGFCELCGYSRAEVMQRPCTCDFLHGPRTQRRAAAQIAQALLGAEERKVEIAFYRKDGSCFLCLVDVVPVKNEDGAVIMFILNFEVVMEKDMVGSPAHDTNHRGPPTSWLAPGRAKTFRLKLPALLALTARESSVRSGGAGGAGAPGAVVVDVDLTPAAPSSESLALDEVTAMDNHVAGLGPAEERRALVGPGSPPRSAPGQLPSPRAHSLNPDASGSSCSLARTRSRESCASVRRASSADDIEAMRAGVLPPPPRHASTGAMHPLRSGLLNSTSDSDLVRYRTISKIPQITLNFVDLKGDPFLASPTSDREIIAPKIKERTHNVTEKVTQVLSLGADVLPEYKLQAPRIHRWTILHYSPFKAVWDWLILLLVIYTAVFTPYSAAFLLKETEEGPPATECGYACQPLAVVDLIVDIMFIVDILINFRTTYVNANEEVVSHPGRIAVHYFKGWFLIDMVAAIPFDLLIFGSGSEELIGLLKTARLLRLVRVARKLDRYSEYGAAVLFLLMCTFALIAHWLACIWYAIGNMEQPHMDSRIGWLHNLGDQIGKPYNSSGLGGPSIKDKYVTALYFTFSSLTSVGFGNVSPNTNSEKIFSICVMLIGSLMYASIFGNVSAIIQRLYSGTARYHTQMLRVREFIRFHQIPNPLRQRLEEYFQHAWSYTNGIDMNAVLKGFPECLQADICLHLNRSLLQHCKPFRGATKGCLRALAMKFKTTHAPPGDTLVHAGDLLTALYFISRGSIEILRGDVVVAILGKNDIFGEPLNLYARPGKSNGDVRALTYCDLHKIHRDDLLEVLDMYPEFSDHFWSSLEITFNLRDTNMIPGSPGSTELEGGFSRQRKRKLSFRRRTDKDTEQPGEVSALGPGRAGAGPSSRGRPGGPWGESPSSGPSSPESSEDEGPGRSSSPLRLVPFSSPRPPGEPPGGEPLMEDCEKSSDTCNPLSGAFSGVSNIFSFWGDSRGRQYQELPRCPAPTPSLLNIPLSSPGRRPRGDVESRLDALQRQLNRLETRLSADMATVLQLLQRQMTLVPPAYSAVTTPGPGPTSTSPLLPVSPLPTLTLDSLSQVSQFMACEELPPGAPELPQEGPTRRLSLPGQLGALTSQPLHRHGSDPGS
Sequence of Nuclear receptor subfamily 1 group I member 2 (Homo sapiens) (O75469 whole entry, looked up): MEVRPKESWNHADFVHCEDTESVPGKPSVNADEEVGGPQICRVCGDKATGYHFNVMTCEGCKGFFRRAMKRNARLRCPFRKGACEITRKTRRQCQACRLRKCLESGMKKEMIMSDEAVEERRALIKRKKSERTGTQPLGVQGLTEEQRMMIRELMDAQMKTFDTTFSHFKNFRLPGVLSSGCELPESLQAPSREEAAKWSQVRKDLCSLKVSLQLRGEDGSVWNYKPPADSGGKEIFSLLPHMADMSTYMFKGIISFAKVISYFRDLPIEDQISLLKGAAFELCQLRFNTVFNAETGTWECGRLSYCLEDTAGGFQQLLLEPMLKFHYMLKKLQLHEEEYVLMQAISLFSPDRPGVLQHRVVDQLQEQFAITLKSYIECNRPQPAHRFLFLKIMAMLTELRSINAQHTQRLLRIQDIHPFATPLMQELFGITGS

In the case of `CC(C)=CC1C(C(=O)OCc2cccc(Oc3ccccc3)c2)C1(C)C` (configuration not stated), the Potency result in [1], in experiment [2], in [3], in experiment [4], in [5] and in [8] was “inactive” in each case. The Potency entry in experiment [9], in experiment [10], in [11], in experiment [12] and in experiment [16] was “inactive” in each case. In addition, the Potency in [6] is 24.3 µM (active) and 13.3 µM (active); in experiment [13], 39.9 µM (active) and inactive; in experiment [14], 7.96 µM (active); in experiment [15], 3.17 µM (active) and 3.09 µM (active). The max activation in experiment [7] is 1.4% (inactive).

Regarding `COc1ccc(C=O)cc1OC`, the Potency result in experiment [1], in [2], in experiment [3], in experiment [4], in experiment [5] and in experiment [6] was “inactive” throughout. Besides, the Potency result in experiment [9], in [10], in experiment [11], in [12], in experiment [13] and in experiment [15] was “inactive” in each case. Also, the Potency entry in experiment [16] is “inactive”. Moreover, the Potency in [14] is 9.04 µM (active) and 71 µM (active); in experiment [17], 32.1 µM (active) and 31.7 µM (active).

As for `Nc1ccc([N+](=O)[O-])cc1N`, the Potency was 22.4 µM (active) and 61.1 µM (active) in experiment [1]; 6.11 µM (active) and 30.6 µM (active) in [3]; 54.4 µM (active) and 54.5 µM (active) in [5]; 8.63 µM (active) in experiment [6]; “inactive and 71 µM (active)” in experiment [13]; 25.2 µM (active) in [14]. The Potency is 39.9 µM (active) and 63.3 µM (active) in experiment [15]; 35.6 µM (active) and 31.7 µM (active) in [17]. The Potency result in experiment [2], in experiment [4], in experiment [9], in [10], in experiment [11] and in experiment [12] was “inactive” each time. Moreover, the Potency entry in [16] was “inactive”.

In the case of `Oc1ccc(Cl)cc1Cc1ccccc1`, the Potency in [1] is 70.8 µM (active) and inactive; in experiment [2] it was 53.6 µM (active); in experiment [3] it was 55.1 µM (active); in experiment [5], 61.9 µM (active) and inactive; in experiment [6], 61.1 µM (active) and 19.6 µM (active) and inactive; in [13], 67.8 µM (active) and inactive. Besides, the Potency was 3.56 µM (active) and 1.61 µM (active) and 2.19 µM (active) in experiment [14]; 25.2 µM (active) and 12.1 µM (active) and 9.77 µM (active) in [15]; 44.8 µM (active) and 33 µM (active) and 30.9 µM (active) in [17]. Besides, the Potency result in experiment [4], in [8], in [9], in [10], in experiment [11] and in experiment [12] was “inactive” throughout. For the same molecule, the Potency entry in experiment [16] and in [19] was “inactive” each time. In addition, the max activation in experiment [7] was -2.22% (inactive). Moreover, the outcome in [18] was inactive.

As for `CC(C)=CC1C(C(=O)OCN2C(=O)C3=C(CCCC3)C2=O)C1(C)C` (configuration not stated), the Potency entry in experiment [1], in experiment [2], in [3], in [4], in experiment [5] and in [9] was “inactive” each time. Also, the Potency entry in [10], in experiment [11], in experiment [12] and in experiment [17] was “inactive” throughout. For the same molecule, the Potency in [6] was 61.1 µM (active) and 29.8 µM (active); in experiment [8] it was 12.6 µM (active); in experiment [13], 22.4 µM (active) and 15.5 µM (active); in [14], 8.94 µM (active) and 3.89 µM (active); in experiment [15], 35.6 µM (active) and 27.5 µM (active); in experiment [16], 38.9 µM (active). Moreover, in experiment [7], the max activation is -0.665% (inactive).

(Values after PubChem BioAssay (Tox21).)
